Mtb UGM inh = M. tuberculosis UGM enzyme inhibitors, primary screen, biochemical, fluorescence polarization, single point; 0.06% of 320,000 active; inhibition, % at 10 µM; UDP-galactopyranose mutase (Mycobacterium tuberculosis (strain ATCC 25618 / H37Rv)), …; purified UGM, fluorescence polarization probe displacement; in the data active means inhibition above about 10%, passing the limit was not always enough
Mtb hypoxia rep = PubChem AID 1159583 | 0.1% of 300,000 active | fluorescence inhibition, % (no concentration beside the values) | M. tuberculosis hypoxia-regulated fluorescent reporter, fluorescence; in the data active means fluorescence inhibition mostly above about 23%, no sharp cut-off; inactive means mostly below about 17%
RecA splice inh = Mtb RecA intein splicing inhibitors, primary screen, biochemical, fluorescence, HTS. Protein RecA (Mycobacterium tuberculosis (strain ATCC 25618 / H37Rv)), P9WHJ3. 0.75% of 290,000 active. cell-free RecA intein splicing. AID 2221, 2009. inhibition, % (concentration not given with the values); in the data active means inhibition above about 30%
Rv3671c protease = Rv3671c serine protease inhibitors, primary screen, biochemical, fluorescence polarization, M. tuberculosis H37Rv; AID 2606, 2010; inhibition, % at 5.96 µM; 0.048% of 320,000 active; P9WHR9; in the data active means inhibition above about 38%;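 further: extracellular domain of Rv3671c used as enzyme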
FadD28 FP inh = inhibitors of FadD28 bisubstrate probe binding, primary screen, biochemical, fluorescence polarization, single point; Mycobacterium tuberculosis FadD28 fatty-acid-AMP ligase; inhibition, % at 12.5 µM; 0.22% of 360,000 active; in the data active means inhibition above about 8.5%, passing the limit was not always enough
GFP chromo cs = counter-screen: blocks GFP chromophore formation, dose response, counter-screen, biochemical, fluorescence, homogeneous; shares compounds with RecA splice inh; cell-free GFP chromophore formation; EC50, µM; 83% of 2,100 active; call rule not given here
Hits are given with their value; . = inactive; / = not tested or not shown. Hits are enriched below; roughly 0.92% of the tested compounds scored in any of these assays.

SMILES	Mtb UGM inh	Mtb hypoxia rep	RecA splice inh	Rv3671c protease	FadD28 FP inh	GFP chromo cs
C=CCC(CC(=O)N(CCO)Cc1ccccc1)C(=O)NC(COC(=O)C(CC=C)Cc1ccc(F)cc1)C(C)(C)C (stereo not given)	/	.	/	/	/	/
O=C(CC12CC3CC(CC(C3)C1)C2)NN=Cc1ccncc1	/	.	/	/	/	/
COc1cccc(C=NNC(=O)NC23CC4CC(CC(C4)C2)C3)c1O	/	.	/	/	/	/
COc1ccc(N2CCN(C(=O)c3ccc(Oc4ccc(C(F)(F)F)cn4)cc3)CC2)cc1	.	.	31	.	.	.
CCOc1ccc(N2C(=O)/C(=C\c3ccc(OC)c(O)c3)S(=O)(=O)C2c2cccc([N+](=O)[O-])c2)cc1 (stereo not given)	.	.	81.7	.	.	14.3
Cc1noc2ncnc(Sc3ccc(Br)cc3)c12	.	.	36.5	.	.	31.5
CC(=NNC(=O)c1cccc(S(=O)(=O)N2CCOCC2)c1)c1ccc(OC(F)F)cc1	/	.	/	/	/	/
CC(=O)NC(=S)c1c(N)n(Cc2ccccc2)c(=O)n(C)c1=O	.	/	33	.	/	.
COc1ccc(-c2cc(=O)[nH][nH]2)cc1OC	.	.	99	.	.	0.97
O=C(Cc1cc(=O)[nH][nH]1)N/N=C/c1ccccc1Cl	.	/	74	.	/	7.7
CCN1/C(=C/c2ccc3cc(C)ccc3[n+]2CC)Sc2ccccc21	.	/	.	.	.	/
Cc1ccc(O)c(N=CC2=C(O)c3ccccc3C2=O)c1	.	.	87	.	.	3.4
C/C(CC(=O)Nc1ccc(F)cc1F)=N\NC(=O)C(=O)N1CCCCC1	.	/	78	.	/	11
CCOC(=O)c1c(CSC(=N)N)n(-c2ccc(C)cc2)c2cc(Br)c(OC(C)=O)cc12	.	/	69.8	.	.	7.92
COc1cccc(-c2cc(=O)[nH][nH]2)c1	.	.	98	.	.	2.2
O=C(NN=Cc1sc(N2CCOCC2)nc1-c1ccccc1)c1ccccc1F	/	.	/	/	/	/
Oc1ccccc1C=NNc1ncc(Br)cn1	/	.	/	/	/	/
COCCOC(=O)C1=C(C)N=C2SCCC(=O)N2C1c1ccc(OC(=O)c2ccco2)cc1 (stereo not given)	.	.	33	.	.	.
O=C(NC(Cc1ccccc1)C(=O)NC(Cc1ccccc1)C(=O)O)OCc1ccccc1 (stereo not given)	/	.	/	/	/	/
Cc1ccc(NN=C2CS(=O)(=O)N(C)c3ccsc32)cc1	/	.	/	/	/	/
CCCNC(=O)N1C2CCC1C(C(=O)OC)=C(c1ccc(OC(F)(F)F)cc1)C2 (stereo not given)	/	.	/	/	/	/
CC(=O)NC(Cc1ccc(O)cc1)CN1C(N)=NCC1CC(C)C (stereo not given)	/	.	/	/	/	/
CCOC(=O)c1ccc(NC(=O)c2nc[nH]c2C(=O)NC(CC(C)C)C(=O)OC(C)(C)C)cc1 (stereo not given)	/	.	/	/	/	/
CCCCC1CC1C(NC(=O)c1ccco1)c1ccc(Cl)cc1 (stereo not given)	/	.	/	/	/	/
CC(C)(C)c1cc(C=NO)cc(C(C)(C)C)c1O	/	.	/	/	/	/
SMILES	Mtb UGM inh	Mtb hypoxia rep	RecA splice inh	Rv3671c protease	FadD28 FP inh	GFP chromo cs
Cc1nn(Cc2ccccc2)c2c1C(c1ccncc1)C(C#N)=C(N)O2 (stereo not given)	.	/	67.3	.	.	18.4
CN(C)C=Nc1[nH]ncc1C#N	/	.	/	/	/	/
Cc1cccc(NN=Cc2ccccc2O)c1	/	.	/	/	/	/
COc1ccccc1-c1cc(C(F)(F)F)nc(S(C)(=O)=O)n1	.	.	50.2	.	.	31.2
CCOC1OC(C(=O)N2CCN(Cc3ccc4c(c3)OCO4)CC2)=CC(c2coc3ccccc3c2=O)C1CCCO (stereo not given)	/	.	/	/	/	/
ON=Cc1cccn1-c1ccc(O)cc1	/	.	/	/	/	/
CC12CCC(CC1=NNC(=O)Nc1ccccc1)C2(C)C (stereo not given)	/	.	/	/	/	/
CN(CCC#N)C(=O)Cn1nc(Cc2ccncc2)c2ccccc2c1=O	.	.	49	.	.	.
CS/C(Nc1cc(Cl)ccc1Cl)=C(/C#N)C(=O)c1ccco1	.	/	65	.	.	27
CCOc1cccc(-c2cc(=O)[nH][nH]2)c1	.	.	97	.	.	2.5
Cc1nn(Cc2ccccc2)c2c1C(c1cccnc1)C(C#N)=C(N)O2 (stereo not given)	.	.	72.7	.	.	12.8
COc1ccccc1-c1cc(C(F)(F)F)nc(S(=O)(=O)CCCC(=O)NCc2ccc(F)cc2)n1	.	.	47.4	.	.	7.74
CCN1C(=O)C2C(c3ccc(OC)cc3)N3C(=O)CN(CCOC)C(=O)[C@@]3(C)C2C1=O (stereo not given in full)	/	.	/	/	/	/
CCOC(=O)c1cnc(Cc2ccccc2)[nH]c1=O	.	.	.	.	.	/
CCc1ccc(N2C(=O)C(Cl)=C(N3CCOCC3)C2=O)cc1	.	.	77.6	.	.	5.28
CCN1C(=O)C2C(C1=O)C(c1ccc(Br)cc1)N1C(=O)c3ccccc3NC(=O)C21 (stereo not given)	/	.	/	/	/	/
O=C1c2ccccc2-n2c1nc1ccccc1c2=O	.	/	71	.	.	1.3
Nc1c(-c2ccccc2)c(CSc2nc3ccccc3[nH]2)nn1-c1cccc(Cl)c1	.	/	37	.	.	11
O=C(Cn1ncc(Cl)c(Cl)c1=O)Nc1ccc2c(c1)OCO2	.	.	/	.	.	/
Cc1ccc(S(=O)(=O)NC(=O)Nc2ccc(N(C)C)cc2)cc1	.	.	49	.	.	19
O=C(Cc1cc(=O)[nH][nH]1)N/N=C/C(Cl)=C/c1ccccc1	.	/	81	.	.	6
Cn1cnc([N+](=O)[O-])c1S(=O)(=O)Oc1ccccc1	/	/	/	/	.	/
COC(=O)C1=NN(C(C)=O)C2(CC(=O)N(c3cc(C)cc(C)c3)C2=O)C1 (stereo not given)	.	.	30.2	.	.	.
COc1ccc(CC2=CC(=O)c3ccccc3C2=O)cc1	.	.	77	.	.	8.5
Oc1ccc(CC2CNCCN2CCc2cc(C(F)(F)F)cc(C(F)(F)F)c2)cc1 (stereo not given)	/	.	/	/	/	/
O=C(CNC(=O)c1ccccc1O)NN=Cc1cc(Br)ccc1OC(=O)C=Cc1ccco1	/	.	/	/	/	/
COc1ccc(N2C(=O)C(Cl)=C(Oc3cccc(OC)c3)C2=O)cc1	.	.	38.8	.	.	20.2
CS(=O)(=O)c1nc(-c2ccco2)cc(C(F)(F)F)n1	.	/	39.9	.	/	.

High-throughput results as filed in PubChem BioAssay.
